Source: PubChem BioAssay AID720513 (Broad Institute, 2013)
The whole screen tested about 2,100 compounds, of which about 480 (23%) were called active. Inconclusive results (about 5%) are left out.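 How the source made its calls: active means fitted curve reaches 40% activation at or below the top valid concentration, in every replicate test; inconclusive means replicate tests disagree on the call; inactive means the rest, including activity in the opposite direction.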 The list is a sample of the results. Where a call stands in place of a potency, no number is given. Potency and affinity values are given separately.

Assay: activators raising PGC1a acetylation in cells, dose response, cell-based, cherry-picked samples, set 6 (AID 720513);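 further: cells made to overexpress flag tagged PGC1a plus GCN5 acetyltransferase by viral infection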
Conditions: U2OS PGC1a acetylation AlphaLISA, overnight, 0 = neutral, -100 = inhibitor control; series mostly up to 19.5 µM

Structure (SMILES)	outcome
O=C(NNS(=O)(=O)c1ccc(F)cc1)c1ccc(S(=O)(=O)N2CCCCC2)cc1	inactive
N#CC1(NC(=O)Cn2ncc(Cl)c(Cl)c2=O)CCCCC1	inactive
C#CCN(C[C@@H]1[C@@H](OC(=O)NCCCCCC)[C@@H](OC(=O)NCCCCCC)Cn2c(=O)ccc(=O)n21)S(=O)(=O)c1ccc(C)cc1	inactive
CO[C@H]1CN(C)C(=O)c2ccc(NS(=O)(=O)c3ccccc3)cc2OC[C@H](C)N(C(=O)NC(C)C)C[C@@H]1C	inactive
CCN(CC)S(=O)(=O)c1ccc(C(=O)Nc2cc(S(=O)(=O)N3CCOCC3)ccc2O)cc1	inactive
O=C(Cn1cc(C(F)(F)F)ccc1=O)Nc1cc(S(=O)(=O)N2CCOCC2)ccc1Cl	inactive
O=C(Nc1cc(S(=O)(=O)N2CCOCC2)ccc1Cl)c1cc([N+](=O)[O-])ccc1Cl	inactive
CCN(CC)c1ccc(S(=O)(=O)N2CCOCC2)cc1NC(=O)Cn1nc(C)c([N+](=O)[O-])c1C	inactive
Cc1nn(CCCC(=O)O)c(C)c1[N+](=O)[O-]	inactive
CCC(=O)NC1(Cc2ccc(O)cc2)CCCCC1	inactive
COCCNC(=O)CN(C(=O)CCC(=O)Nc1ccccn1)c1ccc(OC)cc1	inactive
CCN(CC)CCNc1ccc(C)c2sc3ccc(O)cc3c(=O)c12	inactive
Cc1cccc(CCN(CC(=O)NC(C)(C)C)C(=O)c2csnn2)c1	inactive
C[C@H]1CN([C@@H](C)CO)S(=O)(=O)c2ccc(C3=CCCC3)cc2O[C@@H]1CN(C)C	inactive
Cc1ccc(S(=O)(=O)N(C)C[C@@H]2Oc3cc(C#Cc4ccncc4)ccc3S(=O)(=O)N([C@H](C)CO)C[C@H]2C)cc1	inactive
Cc1ccc(S(=O)(=O)N(C)C[C@H]2Oc3cc(C#Cc4ccncc4)ccc3S(=O)(=O)N([C@H](C)CO)C[C@H]2C)cc1	inactive
Cc1ccc(S(=O)(=O)N(C)C[C@@H]2Oc3cc(C#Cc4ccncc4)ccc3S(=O)(=O)N([C@@H](C)CO)C[C@H]2C)cc1	inactive
COc1ccc(S(=O)(=O)N(C)C[C@@H]2Oc3cc(C#CC4CC4)ccc3S(=O)(=O)N([C@H](C)CO)C[C@H]2C)cc1	inactive
C[C@@H]1CN([C@@H](C)CO)S(=O)(=O)c2ccc(C3=CCCCC3)cc2O[C@H]1CN(C)C	inactive
COc1ccc(S(=O)(=O)N(Cc2cc3ccc(OC)cc3[nH]c2=O)CC2COCCO2)cc1 (stereo not drawn)	inactive
Cn1c2c(c(=O)n(C)c1=O)C(c1cccc(F)c1)C(C#N)=C(N)O2 (stereo not drawn)	inactive
Cc1ccc(S(=O)(=O)N(C)C[C@H]2Oc3ccc(NC(=O)CCC(F)(F)F)cc3C(=O)N([C@H](C)CO)C[C@@H]2C)cc1	inactive
CCOC(=O)c1ccc(N2C(=O)CC(N3CCC(O)(c4ccc(Br)cc4)CC3)C2=O)cc1 (stereo not drawn)	inactive
Cn1ncc2c(O/N=C(\N)c3ccc(C(F)(F)F)cc3)ncnc21	inactive
CCOC(=O)CSc1nc2cc3c(cc2cc1C#N)OCCO3	inactive

Structure (SMILES)	outcome
CC(C)OC(=O)CSc1nc2cccnc2n1-c1ccc(F)cc1	inactive
O=C(/C=C/c1ccc(F)cc1)NNC(=O)CCN1CCN(Cc2ccccc2)CC1	inactive
Cc1[nH]c(=O)c(C(=O)/C=C/c2ccccc2)c2c1CCCC2	inactive
CC(=O)N1CCN(C(C)=O)C1c1ccccc1	inactive
O=S(=O)(Nc1ccccn1)c1ccc(-n2cccn2)cc1	inactive
CC1CCN(C(=O)COC(=O)c2ccc(Br)o2)CC1	inactive
CCOc1ccc(S(=O)(=O)N(C)c2ccc(OCC(=O)N3c4ccc(C)cc4C4CN(C)CCC43)cc2)cc1 (stereo not drawn)	inactive
COc1ccc(OC)c(CNS(=O)(=O)c2cc(-c3cc(C)no3)ccc2OC)c1	inactive
CN(C[C@H]1N[C@@H](CO)[C@@H]1c1ccc(C2=CCCC2)cc1)C(=O)c1ccc(F)cc1	inactive
CN1OC[C@@H]2CN(S(=O)(=O)c3cccc4ccccc34)[C@H](c3ccc(N4CCCCC4)cc3)C[C@@H]21	inactive
Cc1cc(C)nc(N2CCC(C(=O)NCc3ccco3)CC2)n1	inactive
CC(C)CC(OC(=O)c1cccs1)C(=O)NCc1ccco1 (stereo not drawn)	inactive
Cc1ccc(C)n1-c1ccc(-c2nnco2)cc1	inactive
COc1ccc2c3c([nH]c2c1)[C@@H](CO)N(C(=O)c1ccccc1)CC31CCN(S(=O)(=O)c2cccs2)CC1	inactive
COc1ccc2c3c(n(C)c2c1)[C@H](CO)NCC31CCN(Cc2cc(-c3ccccc3)on2)CC1	inactive
CCN(CC)Cc1c(O)ccc2c([N+](=O)[O-])c(C)n(-c3ccc(OC)cc3)c12	inactive
CCOC(=O)CN1C(=O)C(Sc2n[nH]c(-c3ccc(C)cc3)n2)CCc2ccccc21 (stereo not drawn)	inactive
O=C1c2ccc(-c3ccc4c(c3)C(=O)N(CCCO)C4=O)cc2C(=O)N1CCCO	inactive
CNC[C@H]1Oc2ncc(C#CC3CCCCC3)cc2C(=O)N([C@H](C)CO)C[C@H]1C	inactive
O=C(Cn1cnc2c(nnn2Cc2ccc(Cl)cc2)c1=O)c1ccccc1	inactive
COc1cccc(OCc2nnc(SCC(=O)OCc3ccccc3)o2)c1	inactive
COc1ccc(CN(C)C[C@@H]2Oc3ccc(NS(=O)(=O)c4c(C)noc4C)cc3C(=O)N([C@H](C)CO)C[C@H]2C)cc1	inactive
Cc1cc(C)cc(N(CC(=O)Nc2c(C)n(C)n(-c3ccccc3)c2=O)S(C)(=O)=O)c1	inactive
C[C@@H]1CN([C@H](C)CO)C(=O)CCCn2nncc2CO[C@H]1CN(C)S(=O)(=O)c1cn(C)cn1	inactive
CN(Cc1ccccc1)C(=O)c1ccc2c(c1)NC(=O)C(N1CCOCC1)S2 (stereo not drawn)	inactive

Structure (SMILES)	outcome
CCCOc1ccccc1C1C(C(=O)OC)=CN(C(C)C)C=C1C(=O)OC	inactive
CN(c1cccc(NS(=O)(=O)c2cccs2)c1)S(C)(=O)=O	inactive
CC(=O)c1ccccc1-c1csc2ncnc(Sc3nnnn3C)c12	inactive
CCn1c(CNc2ccc(C)cc2)nnc1SCC(N)=O	inactive
Cc1[nH]nc2ncc(C(=O)c3ccccc3O)cc12	inactive
Cn1c(SCc2ccon2)nc2ccccc2c1=O	inactive
CNC[C@@H]1OCCCC[C@H](C)Oc2ccc(NS(=O)(=O)c3cccs3)cc2C(=O)N([C@H](C)CO)C[C@@H]1C	inactive
Cc1noc(C)c1NC(=O)N(C)C[C@@H]1OCCCC[C@@H](C)Oc2ccc(N(C)C)cc2C(=O)N([C@@H](C)CO)C[C@H]1C	inactive
COc1ccc(C(=C(CC(=O)O)C(=O)OC(C)(C)C)c2cc(OC)c(OC)c(OC)c2)cc1OC	inactive
CCCOc1ccc(/C=C/C(=O)O)cc1OC	inactive
CN(C)C(=O)C[C@H]1CC[C@H](NC(=O)C2CCC2)[C@@H](CO)O1	inactive
COc1ccc2cc3c(N)nn(C(=O)c4ccccc4Cl)c3nc2c1	inactive
COc1ccc(NCc2nnc(SCC(=O)Nc3cc(C)cc(C)c3)o2)cc1	inactive
CCc1c(C)nc(SCC(=O)Nc2ccc3c(c2)OCCO3)[nH]c1=O	inactive
CCN1C(=O)c2cccc3c(S(=O)(=O)Nc4ccccn4)ccc1c23	inactive
Cc1ccc(O)c(NC(=O)c2ccc3c(c2)C(=O)N(CC(C)C)C3=O)c1	inactive
CCN1CCN(C(=O)c2c(-c3c(F)cccc3Cl)noc2C)CC1	inactive
C[C@H](CO)N1C[C@H](C)[C@H](CN(C)C(=O)NC2CCCCC2)Oc2cc(C#Cc3ccc(F)cc3)ccc2S1(=O)=O	inactive
Nc1ccccc1-c1ccn[nH]1	inactive
CC1=NN(C(=O)c2ccc(C)cc2)C(O)(C(F)(F)OC(F)(F)F)C1 (stereo not drawn)	inactive
O=C(c1ccco1)N1N=C(c2ccc(Cl)cc2)CC1(O)C(F)(F)F (stereo not drawn)	inactive
COc1ccc(C(C)(O)c2nc(-c3cccc(O)c3)cs2)cc1 (stereo not drawn)	inactive
COc1ccc(-c2ccc(CCC(=O)O)n2NC(=O)c2ccc(C(C)(C)C)cc2)cc1	inactive
O=C(Nc1ccc(F)cc1)N[C@H]1C=C[C@H](CC(=O)N2CCCCC2)O[C@H]1CO	inactive
COc1cccc(-c2cc(C(=O)NCCCn3ccnc3)no2)c1	inactive

Structure (SMILES)	outcome
CCSc1ccccc1C(=O)NCCCn1ccnc1	inactive
Cc1ccccc1-c1nc(C(=O)NCC2CCCO2)cc2c1[nH]c1ccccc12 (stereo not drawn)	inactive
C[C@@H]1CN([C@@H](C)CO)S(=O)(=O)c2ccc(-c3ccc(F)cc3)cc2O[C@H]1CN(C)C(=O)C1CCCCC1	inactive
C#CCN(C[C@@H]1[C@@H](OC(=O)NC2CCCC2)[C@@H](OC(=O)NC2CCCC2)Cn2c(=O)ccc(=O)n21)S(=O)(=O)c1ccc(C)cc1	inactive
O=C1N(Cc2ccccc2)Cc2ccccc2[C@@H]2OC(c3ccc(OCCCO)cc3)=N[C@]12Cc1ccccc1	inactive
CCCC#Cc1ccc2c(c1)O[C@@H](CN(C)C(=O)C1CC1)[C@@H](C)CN([C@@H](C)CO)S2(=O)=O	inactive
COC(c1ccccc1)c1nnc(CCC(=O)N(C)C(C2CC2)C2CC2)o1 (stereo not drawn)	inactive
COCC(=O)NCc1nc2ccccc2n1Cc1ccccc1F	inactive
COCCNC(=O)C(c1ccc(F)cc1)N(Cc1ccco1)C(=O)CCC(=O)Nc1nccs1 (stereo not drawn)	inactive
CCCCn1nc(NC(=O)c2cccs2)c2cc3ccccc3nc21	inactive
COc1ccc2cc3cc(C(=O)NCc4cccs4)oc3nc2c1	inactive
CN(C)c1ccc(C(=O)NC2(N3CCC3=O)CCCC2)cc1	inactive
CCOC(=O)N1CCN(C(=O)c2cc(Cl)c(Cl)cc2C(=O)O)CC1	inactive
Clc1ccc(CSc2nnc(-c3cccnc3)n2Cc2ccco2)c(Cl)c1	inactive
CCOC(=O)C1=C(C)N=c2s/c(=C\c3cccc(OCC(=O)O)c3)c(=O)n2C1c1ccccc1OC (stereo not drawn)	inactive
C[C@H](CO)N1C[C@H](C)[C@@H](CN(C)Cc2ccc(C(F)(F)F)cc2)Oc2ccc(NS(=O)(=O)c3ccc(F)cc3)cc2C1=O	inactive
COc1ccc(CN(C)C[C@H]2Oc3c(NC(=O)CCCCCC(=O)Nc4ccccc4N)cccc3C(=O)N([C@H](C)CO)C[C@@H]2C)cc1	inactive
C[C@H]1CN([C@@H](C)CO)C(=O)c2cccc(NC(=O)C3CCCCC3)c2O[C@H]1CN(C)Cc1ccc(C(=O)Nc2ccccc2N)cc1	inactive
Cc1noc(C)c1NC(=O)Nc1cccc2c1O[C@H](CN(C)Cc1ccc(Oc3ccccc3)cc1)[C@H](C)CN([C@@H](C)CO)C2=O	inactive
C[C@H](CO)N1C[C@H](C)[C@H](CN(C)Cc2ccc(C(=O)Nc3ccccc3N)cc2)Oc2c(NC(=O)c3cnccn3)cccc2C1=O	inactive
Cc1noc(C)c1S(=O)(=O)Nc1cccc2c1O[C@@H](CN(C)Cc1ccncc1)[C@@H](C)CN([C@@H](C)CO)C2=O	inactive
C[C@@H]1CN([C@H](C)CO)C(=O)c2cc(NS(=O)(=O)c3ccc(F)cc3)ccc2O[C@H]1CN(C)Cc1ccc(C(F)(F)F)cc1	inactive
C[C@@H]1CN([C@H](C)CO)C(=O)c2cc(NC(=O)Cc3ccccc3)ccc2O[C@@H]1CN(C)Cc1ccncc1	inactive
